Results on eight molecules are retold here after PubChem BioAssay.

Each structure is given as a SMILES string. Calls of active or inactive are those of the source. Unless noted, how the calls were made is not given here.

In assay [1] the test system is Wnt5a (protein binding on small-molecule microarray). Description: Wnt5a binders on small-molecule microarray, primary screen, biophysical, 635/667 nm fluorescence (AID 1142).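 Further: fluorescence read at 667 nm with signal to noise per printed feature.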 The settings on record: 635 nm fluorescence, higher = more signal.
Assay [2] can be described thus: cell viability in Huh7 cells, primary screen, cytotoxicity control for HCV replication inhibitor project, CellTiter-Glo luminescence, basal, 48 h (AID 1143).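 Further: Huh7 hepatoma cells carrying a hepatitis C replication reporter with no stimulus; test concentration not given here.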 To be noted: Huh7 HCV replicon, higher = more signal, called active from +8 up or from −8 down. A general note: ATP-based viability assays read luminescence as a measure of living cells.
The nature of assay [3]: P. aeruginosa biofilm formation inhibitors, primary screen, PAO1 strain, BacTiter-Glo luminescence, LB-PBS (AID 1144). To be noted: 12 h, higher = more signal.
Assay [4] can be described thus: CREB reporter modulators without forskolin, primary screen, cell-based, PC12, CRE-LacZ reporter, unstimulated (AID 1145). To be noted: no forskolin, luminescence, 4.5 h, higher = more signal, called active from +8 up or from −8 down.
A short description of assay [5]: CREB reporter modulators under forskolin, primary screen, cell-based, PC12, CRE-LacZ reporter, forskolin-stimulated (AID 1146).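 Further: PC12 cells with 6xCRE LacZ reporter stimulated by forskolin 10 µM; beta-galactosidase reporter signal reflecting CREB driven transcription.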 The settings on record: luminescence, 4.5 h, higher = more signal, called active from +8 up or from −8 down.
Assay [6] addresses Streptavidin (Streptomyces avidinii) (UniProt P22629). Description: streptavidin binders on small-molecule microarray, primary screen, artefact control for SMM compound annotation, biophysical, 635/667 nm fluorescence (AID 1147).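 Further: signal reflects streptavidin binding to arrayed compounds as a control protein.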 The settings on record: streptavidin binding, higher = more signal.
Assay [7] in a line: small-molecule binders of probe aInhba, primary screen, biochemical, small-molecule microarray, 635/667 nm fluorescence (AID 1148).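 Further: score merges 667nm spot fluorescence with signal-to-noise for antibody binding to printed compounds.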 The settings on record: higher = more signal.
Assay [8] deals with Torsin-1A (Homo sapiens) (UniProt O14656). Nature of the assay: torsin A binders from cell lysate, primary screen, small-molecule microarray, wild-type, 635/667 nm (AID 1149). To be noted: COS7 hTOR1A-WT lysate, 635 nm fluorescence, higher = more signal.
For assay [9] the target is unchanged. Description: small-molecule binders of mutant TOR1A in lysate, primary screen, cell lysate, small-molecule microarray, COS7 lysate, 635/667 nm fluorescence (AID 1150).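 Further: score pools 667 nm emission and signal to noise measuring lysate protein binding.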 The settings on record: COS7 hTOR1A mutant lysate, 635 nm fluorescence, higher = more signal.
Assay [10] deals with Sonic hedgehog protein (Shh). Description: small-molecule binders of Shh protein, primary screen, biochemical, small-molecule microarray, 635/667 nm fluorescence (AID 1151).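 Further: Shh protein binding to compounds spotted on small-molecule microarray slides; score combines spot fluorescence intensity with signal-to-noise across triplicate slides.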 To be noted: small-molecule microarray binding, 635 nm fluorescence; higher = more signal.
The nature of assay [11]: E. coli DRC41 culture turbidity changes, primary screen, E. coli filamentation inducer project, strain DRC41, OD650, 48 h (AID 1152).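 Further: E. coli MC1000 strain DRC41 lacking acrAB efflux pump and sulA.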 To be noted: E. coli DRC41 (acrAB sulA), higher = more signal, called active from +8 up or from −8 down.
A short description of assay [12]: small-molecule binders of probe aLefty1, primary screen, biochemical, small-molecule microarray, 635/667 nm fluorescence (AID 1153).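 Further: score merges spot fluorescence with signal-to-noise ratio from the scanned slide images.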 To be noted: higher = more signal.
The nature of assay [13]: PSAC antagonists in infected red cells, primary screen, cell-based, P. falciparum Indochina, OD700, 1 h (AID 1154). The settings on record: P. falciparum Indochina infected RBC osmotic lysis, higher = more signal, called active from +8 up or from −8 down.
Assay [14] in a line: PSAC antagonists in infected red cells, primary screen, cell-based, P. falciparum Indochina, OD700, 2 h (AID 1155).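 Further: lysis reports solute entry through the parasite surface anion channel PSAC; channel blockers reduce lysis of infected cells.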 The settings on record: P. falciparum Indochina infected erythrocytes, osmotic lysis OD700; higher = more signal, called active from +8 up or from −8 down.
Assay [15] in a line: osmotic lysis modulators in infected erythrocytes, primary screen, PSAC antagonist project, cell-based, P. falciparum Indochina, OD700, 3 h (AID 1156). To be noted: higher = more signal, called active from +8 up or from −8 down.
A short description of assay [16]: PSAC antagonists in infected red cells, primary screen, cell-based, P. falciparum Indochina, OD700, 18 h (AID 1157). To be noted: P. falciparum Indochina infected erythrocytes, osmotic lysis OD700, 18 h; higher = more signal, called active from +8 up or from −8 down.
Assay [17] can be described thus: modulators of S6 phosphorylation in cells, primary screen, cell-based, A549, cytoblot, luminescence, serum-stimulated (AID 1158).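 Further: serum-stimulated A549 lung adenocarcinoma cells; signal is phosphorylated S6 detected by cytoblot immunostaining with HRP secondary.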 The settings on record: A549 phospho-S6 cytoblot, 5 h, higher = more signal.
Assay [18] deals with NADPH oxidase 2 (Homo sapiens) (UniProt P04839). Nature of the assay: NOX2-dependent H2O2 signal modulators, primary screen, NOX inhibitor project, cell-based, HEK293-NOX2, PMA-stimulated, Amplex Red fluorescence (AID 1159). Further: test concentration not given here. The settings on record: 45 min, higher = more signal, called active from +8 up or from −8 down.
Assay [19] deals with NADPH oxidase 4 (Homo sapiens) (UniProt Q9NPH5). Nature of the assay: NOX4-dependent H2O2 signal modulators, primary screen, NOX inhibitor project, cell-based, HEK293-NOX4, tetracycline-induced, Amplex Red fluorescence (AID 1160). The settings on record: 45 min, higher = more signal, called active from +8 up or from −8 down.
Assay [20] has as its target NADPH oxidase 5 (Homo sapiens) (UniProt Q96PH1). Description: NOX5-dependent H2O2 signal modulators, primary screen, NOX inhibitor project, cell-based, HEK293-NOX5, Amplex Red fluorescence (AID 1161). The settings on record: HEK293-NOX5, ionomycin, 45 min, higher = more signal.

Chain of NADPH oxidase 4 (Homo sapiens) (Q9NPH5 whole entry, looked up): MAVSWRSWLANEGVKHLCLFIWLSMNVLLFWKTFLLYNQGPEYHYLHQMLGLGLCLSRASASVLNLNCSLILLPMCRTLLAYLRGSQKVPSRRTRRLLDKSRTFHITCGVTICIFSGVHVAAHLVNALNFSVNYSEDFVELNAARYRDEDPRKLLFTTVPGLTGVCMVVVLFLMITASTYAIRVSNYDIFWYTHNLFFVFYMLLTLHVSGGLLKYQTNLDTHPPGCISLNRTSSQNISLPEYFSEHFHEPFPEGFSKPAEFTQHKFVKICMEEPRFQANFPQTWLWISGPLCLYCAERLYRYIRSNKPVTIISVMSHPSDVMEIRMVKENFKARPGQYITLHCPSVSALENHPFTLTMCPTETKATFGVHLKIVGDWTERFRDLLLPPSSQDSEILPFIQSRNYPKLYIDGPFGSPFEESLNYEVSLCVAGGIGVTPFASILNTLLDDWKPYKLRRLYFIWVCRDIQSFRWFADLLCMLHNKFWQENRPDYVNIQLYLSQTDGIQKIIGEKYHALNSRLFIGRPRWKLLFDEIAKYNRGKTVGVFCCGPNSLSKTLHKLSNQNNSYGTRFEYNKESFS
Chain of Torsin-1A (Homo sapiens) (O14656 whole entry, looked up): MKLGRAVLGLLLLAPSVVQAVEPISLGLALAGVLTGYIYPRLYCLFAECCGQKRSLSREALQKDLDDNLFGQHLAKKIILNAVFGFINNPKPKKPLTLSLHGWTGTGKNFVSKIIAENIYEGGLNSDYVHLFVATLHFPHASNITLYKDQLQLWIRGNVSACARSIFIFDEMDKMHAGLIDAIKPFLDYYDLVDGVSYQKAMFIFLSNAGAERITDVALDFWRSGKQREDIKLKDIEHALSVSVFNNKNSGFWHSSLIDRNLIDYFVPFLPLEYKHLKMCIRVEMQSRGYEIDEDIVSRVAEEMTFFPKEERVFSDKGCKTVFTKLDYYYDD
Chain of Streptavidin (Streptomyces avidinii) (P22629 whole entry, looked up): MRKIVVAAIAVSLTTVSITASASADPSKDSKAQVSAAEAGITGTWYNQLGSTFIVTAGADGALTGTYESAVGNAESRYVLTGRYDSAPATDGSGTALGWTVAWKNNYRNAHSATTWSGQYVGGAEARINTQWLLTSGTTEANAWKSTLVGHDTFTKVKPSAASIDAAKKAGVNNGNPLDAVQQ
Chain of NADPH oxidase 5 (Homo sapiens) (Q96PH1 whole entry, looked up): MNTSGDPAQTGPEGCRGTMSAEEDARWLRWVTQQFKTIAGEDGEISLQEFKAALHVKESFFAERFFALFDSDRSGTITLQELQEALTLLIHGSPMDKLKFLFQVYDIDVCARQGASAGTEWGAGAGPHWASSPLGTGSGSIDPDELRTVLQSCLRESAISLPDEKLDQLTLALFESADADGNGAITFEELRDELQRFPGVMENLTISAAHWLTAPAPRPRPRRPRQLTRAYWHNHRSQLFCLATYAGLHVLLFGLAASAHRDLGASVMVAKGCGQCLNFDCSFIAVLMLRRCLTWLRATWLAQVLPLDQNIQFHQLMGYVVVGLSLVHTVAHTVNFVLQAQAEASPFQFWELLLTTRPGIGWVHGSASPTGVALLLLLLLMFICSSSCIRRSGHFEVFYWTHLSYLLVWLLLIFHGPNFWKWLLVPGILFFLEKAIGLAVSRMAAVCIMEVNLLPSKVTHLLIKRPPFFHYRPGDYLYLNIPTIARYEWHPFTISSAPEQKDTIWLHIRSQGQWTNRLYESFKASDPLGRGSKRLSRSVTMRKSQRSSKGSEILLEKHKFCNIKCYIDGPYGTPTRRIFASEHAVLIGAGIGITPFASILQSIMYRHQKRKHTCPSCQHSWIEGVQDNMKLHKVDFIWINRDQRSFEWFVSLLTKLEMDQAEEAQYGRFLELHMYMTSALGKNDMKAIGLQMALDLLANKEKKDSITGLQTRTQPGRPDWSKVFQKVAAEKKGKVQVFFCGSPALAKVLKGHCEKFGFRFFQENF
Chain of NADPH oxidase 2 (Homo sapiens) (P04839 whole entry, looked up): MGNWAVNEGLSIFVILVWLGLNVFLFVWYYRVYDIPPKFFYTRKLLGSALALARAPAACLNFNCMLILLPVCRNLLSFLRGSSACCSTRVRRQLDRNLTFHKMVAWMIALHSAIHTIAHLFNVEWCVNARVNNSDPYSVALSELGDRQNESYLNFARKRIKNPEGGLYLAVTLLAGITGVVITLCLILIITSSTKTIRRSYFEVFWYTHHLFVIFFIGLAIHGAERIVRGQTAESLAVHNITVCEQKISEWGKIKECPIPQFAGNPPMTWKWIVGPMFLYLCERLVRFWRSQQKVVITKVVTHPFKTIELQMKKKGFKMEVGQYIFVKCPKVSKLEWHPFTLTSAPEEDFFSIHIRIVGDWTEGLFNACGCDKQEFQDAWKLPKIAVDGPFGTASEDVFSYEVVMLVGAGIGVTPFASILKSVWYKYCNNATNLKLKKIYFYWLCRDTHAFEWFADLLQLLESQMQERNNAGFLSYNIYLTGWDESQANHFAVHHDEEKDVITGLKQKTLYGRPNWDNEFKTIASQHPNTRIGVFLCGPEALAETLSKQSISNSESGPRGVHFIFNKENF

On to `O=C1c2ccccc2[C@](Cc2ccccc2I)(C(=O)NC2CC2)[C@H](c2ccc(CO)cc2)N1Cc1ccccc1C(F)(F)F`, for which the composite z-score in [1] is -0.15; in assay [6] it was 0.671; in assay [7], 1.25; with Torsin-1A (Homo sapiens) [8], 0.147; with Torsin-1A (Homo sapiens) [9], 0.16; in assay [10] it was 0.792. In assay [12], this molecule returned a composite z-score of -0.0902. In addition, the z-score was -4.84 (inactive) in assay [2]; -0.0186 (inactive) in assay [3]; 0.764 (inactive) in assay [4]; -0.5 (inactive) in [5]; -1.14 (inactive) in assay [11]; 8.14 (active) in assay [13]. Also, the z-score in assay [14] is 0.789 (inactive); in assay [15] it was 4.29 (inactive); in [16], -0.165 (inactive); in assay [17], 2.18; in assay [18] it was 0.459 (inactive); in assay [19], -1.34 (inactive). Besides, the z-score in [20] was -2.92.

On to `COc1cc2c(cc1O)C(c1cccs1)N(Cc1sc3ccccc3c1Cl)CC2` (stereo not given), for which the composite z-score amounted to 0.702 in assay [1]; 1.64 in [6]; 0.122 in assay [7]; 1.43 with Torsin-1A (Homo sapiens) [8]; 1.56 with Torsin-1A (Homo sapiens) [9]; 0.953 in assay [10]. Also, the composite z-score in [12] came out at 0.0479. The z-score in assay [2] was -2.5 (inactive); in [3], 0.546 (inactive); in [4], -0.141 (inactive); in assay [5], 0.93 (inactive); in [11], -1.49 (inactive); in assay [13], 10.4 (active). Besides, the z-score in [14] was 3.63 (inactive); in assay [15], -0.333 (inactive); in [16] it was 2.24 (inactive); in assay [17], -0.511; in [18] it was -3.92 (inactive); in assay [19], -2.48 (inactive). Also, the z-score in assay [20] is -3.48.

`COc1ccc([Si](C)(C)[C@H]2[C@H](CCO)O[C@@]3(C(=O)N(Cc4ccccc4)c4ccc(N5C(=O)c6ccccc6Oc6ccccc65)cc43)[C@@H]2C)cc1`: the composite z-score in assay [1] is 0.147; in [6] it was -0.069; in assay [7], -0.128; with Torsin-1A (Homo sapiens) [8], -0.218; in the assay with Torsin-1A (Homo sapiens) [9] it was 0.102; in assay [10] it was 0.534. The molecule also displayed a composite z-score in assay [12] of 0.121. Moreover, the z-score was -6.59 (inactive) in assay [2]; -0.0823 (inactive) in assay [3]; 0.324 (inactive) in [4]; -0.328 (inactive) in assay [5]; 0.503 (inactive) in assay [11]; 3.46 (inactive) in assay [13]. The z-score was 1.45 (inactive) in [14]; 0.354 (inactive) in assay [15]; 1.19 (inactive) in assay [16]; 0.314 in [17]; -1.35 (inactive) in assay [18]; 1.42 (inactive) in [19]. In addition, in assay [20], the z-score was determined as 0.269.

On to `[N-]=[N+]=Nc1ccccc1[C@@H]1OC(c2ccc(OCCCO)cc2)=N[C@]1(Cc1ccccc1)C(=O)NCc1ccccc1`, for which the composite z-score in [1] worked out at 0.792; in [6], 1.45; in assay [7], 0.38; with Torsin-1A (Homo sapiens) [8], 0.662; in the assay with Torsin-1A (Homo sapiens) [9] it was 1.09; in [10], 0.263. In addition, the composite z-score in assay [12] came to 0.703. The z-score was -3.97 (inactive) in [2]; -0.065 (inactive) in assay [3]; 0.143 (inactive) in assay [4]; -0.757 (inactive) in assay [5]; -0.165 (inactive) in [11]; 31.6 (active) in assay [13]. Further, the z-score is 29.2 (active) in [14]; 3.08 (inactive) in assay [15]; 7.04 (inactive) in assay [16]; -0.403 in assay [17]; -2.11 (inactive) in assay [18]; 1.15 (inactive) in assay [19]. The molecule also had a z-score in assay [20] of 0.377.

Regarding `CC1(C)C(=O)C(c2ccccc2)=C2CN3C(=O)N(CCc4ccccc4)C(=O)C3(Cc3ccc(F)cc3)C=C21` (stereo not given), the composite z-score in assay [1] is 0.198; in assay [6], 0.326; in assay [7] it was 0.349; in the assay with Torsin-1A (Homo sapiens) [8], -0.448; with Torsin-1A (Homo sapiens) [9], 0.0142; in assay [10] it was -1.41. In assay [12], this molecule returned a composite z-score of 0.595. The z-score in [2] was -1.86 (inactive); in assay [3], -0.425 (inactive); in assay [4], 0.587 (inactive); in assay [5], -0.0536 (inactive); in [11], -2.48 (inactive); in assay [13] it was 2.94 (inactive). In addition, the z-score in assay [14] was 0.371 (inactive); in [15], 1.8 (inactive); in assay [16], 0.765 (inactive); in assay [17] it was -0.16; in assay [18], -0.952 (inactive); in [19], -4.15 (inactive). The same molecule registered a z-score in assay [20] of -3.9.

Take `Cc1ccc(S[C@]2(C(=O)NCc3ccccc3)CC(=O)N(Cc3cc(C(F)(F)F)cc(C(F)(F)F)c3)[C@@H]2c2ccc(CO)cc2I)cc1`: the composite z-score in assay [1] is -0.309; in assay [6], -0.649; in [7] it was -0.0523; in the assay with Torsin-1A (Homo sapiens) [8] it was -0.199; with Torsin-1A (Homo sapiens) [9], -0.298; in assay [10] it was -0.757. Besides, the composite z-score in assay [12] is 0.0903. Further, the z-score in assay [2] is -1.24 (inactive); in [3] it was -0.314 (inactive); in assay [4], 0.479 (inactive); in [5] it was 0.279 (inactive); in assay [11], 1.66 (inactive); in assay [13], 3.13 (inactive). Moreover, the z-score in assay [14] was 0.769 (inactive); in [15] it was -0.0654 (inactive); in assay [16], 0.598 (inactive); in assay [17], 0.209; in assay [18], 1.69 (inactive); in assay [19], -1.24 (inactive). In assay [20], the z-score was 1.28.

Take `O=c1cccc(-c2ccc(F)cc2)o1`: the composite z-score in [1] was found to be 0.0405; in assay [6] it was 0.386; in assay [7], 0.179; with Torsin-1A (Homo sapiens) [8], 0.309; with Torsin-1A (Homo sapiens) [9], 0.0586; in assay [10], 0.559. The composite z-score in [12] came to 0.0367. Also, the z-score is 0.0779 (inactive) in assay [2]; -0.291 (inactive) in assay [3]; -0.433 (inactive) in [4]; 1.01 (inactive) in assay [5]; -0.527 (inactive) in assay [11]; 1.74 (inactive) in [13]. The z-score was 0.624 (inactive) in [14]; -0.099 (inactive) in [15]; 0.832 (inactive) in [16]; -0.387 in assay [17]; 0.227 (inactive) in assay [18]; -1.19 (inactive) in assay [19]. The same molecule returned a z-score in assay [20] of -0.184.

Regarding `[N-]=[N+]=NCc1ccccc1[C@@H]1OC(c2ccc(OCCCO)cc2)=N[C@]1(Cc1ccccc1N=[N+]=[N-])C(=O)NCCN1CCOCC1`, the composite z-score turned out to be 0.959 in [1]; 0.974 in [6]; 0.102 in assay [7]; 1.06 with Torsin-1A (Homo sapiens) [8]; 1.01 with Torsin-1A (Homo sapiens) [9]; 0.387 in assay [10]. Besides, the composite z-score in [12] worked out at 0.254. The z-score in [2] was -3.14 (inactive); in assay [3] it was 1.07 (inactive); in assay [4], 0.895 (inactive); in [5], -1.78 (inactive); in assay [11] it was -0.04 (inactive); in assay [13] it was 16.5 (active). The z-score was 2.41 (inactive) in assay [14]; 1.46 (inactive) in assay [15]; 1.45 (inactive) in assay [16]; -0.417 in assay [17]; -2.49 (inactive) in assay [18]; -0.406 (inactive) in [19]. In [20], this molecule had a z-score of -1.
